These results are taken from PubChem BioAssay.

Records with an inconclusive call do not appear. Activity calls are given as the source filed them.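 Rule for the calls, unless noted: active = normalized viability below 100% at a tested concentration; inactive = the rest.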

The nature of experiment [1]: viability loss in pontine glioma line – cell-based, SU-DIPG-XVII, MIPE5.0, CellTiter-Glo, qHTS, dose response (AID 1347060; cut-off not given, nearly all actives have AC50 up to about 26 µM;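 for AC50: cells exposed to compound for 48 hours before viability readout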). Conditions: CellTiter-Glo ATP luminescence. On the technique in general: Cellular ATP, detected with luciferase, serves as a proxy for viable cell number.
Experiment [2] in a line: viability loss in pontine glioma line – cell-based, SU-DIPG-XIII, MIPE5.0, CellTiter-Glo, qHTS, dose response (AID 1347064; cut-off not given, nearly all actives have AC50 up to about 23 µM;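 for AC50: cells exposed to compound for 48 hours before the viability read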). The conditions noted are these: CellTiter-Glo ATP luminescence.
Experiment [3] in a line: viability loss in pontine glioma line – cell-based, SU-DIPG-XXV, MIPE5.0, CellTiter-Glo, qHTS, dose response (AID 1347065; cut-off not given, nearly all actives have AC50 up to about 26 µM;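 note: cells exposed to compound for 48 hours before ATP readout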). The conditions noted are these: CellTiter-Glo ATP luminescence.
Experiment [4] is described as follows: JHH-DIPG-1 glioma cell viability, MIPE5.0 library, CellTiter-Glo luminescence, qHTS (AID 1347067; cut-off not given, nearly all actives have AC50 up to about 26 µM;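 note: cells exposed to compound for 48 hours before readout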). Conditions: JHH-DIPG-1 glioma viability, CellTiter-Glo ATP luminescence.
Experiment [5] in a line: growth inhibition of DIPG cells – cell-based, MIPE5.0 library, qHTS (AID 1347068; cut-off not given, nearly all actives have IC50 up to about 30 µM;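 for IC50: cells exposed to compound for 48 hours before viability readout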). Conditions: SU-DIPG-XXV viability.
Experiment [6] can be described thus: viability loss with induced miR-34 in A549 – imaging, A549 dox-inducible miR-34, nuclei and caspase counts, primary screen (AID 1347080;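 active = compounds whose cell count with miR-34 switched on is under 0.7 times the count with it off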). The conditions noted are these: A549 miR-34 inducible, Hoechst nuclei count, 48 h.
Experiment [7] can be described thus: MELAS cybrid and Rieske KO viability enhancers – cell-based, MELAS cybrids, Rieske KO mouse fibroblasts, CellTiter-Glo, primary screen (AID 1508586;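 active = mean z-score across replicates of 1.96 or higher in either the MELAS or the Rieske mutant cell line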;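 note: z relative to plate mean and SD of compound and empty wells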). Conditions: low glucose.
The nature of experiment [8]: drug combination growth inhibition, ovarian cancer – cell-based, oncology-focused library, rucaparib conditional, profiling panel (AID 1508598). The conditions noted are these: patient-derived ovarian cancer cells, CellTiter-Glo viability, 144 h, stronger effect = lower value.
Where [9] appears, read: stronger effect = lower value, cell number ratio, induced over uninduced.
Where [10] appears, read: measured here: relative caspase fold change +Dox/-Dox.
The mark [11] stands for this setting: measured here: total cells with miR-34 induction, stronger effect = lower value.
Setting [12] is: measured here: total cells without miR-34 induction.
[13] abbreviates: MELAS cybrid survival, CellTiter-Glo 48 h, stronger effect = higher value.
[14] abbreviates: Rieske KO mouse fibroblast survival, CellTiter-Glo 72 h.

What is called AC50 is the midpoint of the concentration-response curve, whichever way the signal moves. Usually IC50 stands for the concentration needed to halve the response being measured. Consider `CCN1CCN(Cc2ccc(Nc3ncc(F)c(-c4cc(F)c5nc(C)n(C(C)C)c5c4)n3)nc2)CC1`, for which the AC50 in experiment [1] is 5.9 µM (active); in experiment [2], 7.42 µM (active); in experiment [3], 6.61 µM (active); in experiment [4] it was 8.33 µM (active). Further, the IC50 in experiment [5] is 23.5 µM (active). The figures for the fold change in experiment [6] (setting [9]) and in experiment [6] (setting [10]) were 0.908 (inactive) and 0.558, respectively. Besides, the cell count was determined as 2650 in experiment [6] (setting [11]) and 2920 in experiment [6] (setting [12]). Further, the values for the z-score in experiment [7] (setting [13]) and in experiment [7] (setting [14]) were 5.9 (active) and -5.11, respectively.

As for `C=CC(=O)Nc1ccc2ncnc(Nc3cccc(Br)c3)c2c1`, the half-maximal activity concentration (AC50) in experiment [1] was 10.5 µM (active); in experiment [2], 18.6 µM (active); in experiment [3], 9.34 µM (active); in experiment [4], 13.2 µM (active). The IC50 in experiment [5] is 4.68 µM (active). In addition, the results for the fold change in experiment [6] (setting [9]) and in experiment [6] (setting [10]) were 0.91 (inactive) and 0.865, respectively. Besides, the cell count stood at 3490 in experiment [6] (setting [11]) and 3830 in experiment [6] (setting [12]). In addition, the z-score is -0.254 (inactive) in experiment [7] (setting [13]) and -0.0488 in experiment [7] (setting [14]).

As for `C=CC(=O)Nc1cccc(Nc2nc(Nc3ccc(N4CCN(C(C)=O)CC4)cc3OC)ncc2C(F)(F)F)c1`, the AC50 in experiment [1] was 1.48 µM (active); in experiment [2], 1.66 µM (active); in experiment [3], 0.742 µM (active); in experiment [4] it was 1.86 µM (active). Besides, the concentration for half-maximal inhibition (IC50) in experiment [5] is 1.32 µM (active). The values for the fold change in experiment [6] (setting [9]) and in experiment [6] (setting [10]) were 0.925 (inactive) and 0.348, respectively. The cell count in experiment [6] (setting [11]) was 2040; in experiment [6] (setting [12]), 2210. The figures for the z-score in experiment [7] (setting [13]) and in experiment [7] (setting [14]) were -0.595 (inactive) and 1.83, respectively.

For orientation: viability means a read-out of living cells in per cent, often relative to untreated cells. For `COc1cc(Nc2nc3ccccc3nc2NS(=O)(=O)c2ccc(NC(=O)c3ccc(C)c(OC)c3)cc2)cc(OC)c1`, the molecule was classed as inactive in experiment [1], in experiment [2], in experiment [3], in experiment [4] and in experiment [5]. Moreover, the fold change in experiment [6] (setting [9]) was 0.923 (inactive); in experiment [6] (setting [10]), 1.03. In addition, the cell count in experiment [6] (setting [11]) came to 7550; in experiment [6] (setting [12]) it was 8180. The z-score in experiment [7] (setting [13]) was -0.401 (inactive); in experiment [7] (setting [14]), 0.479. The viability in experiment [8] (at 0.000305 µM, OCI-C5x cells, with rucaparib 10 µM, 100% = cells with rucaparib alone) is 98.9% (active); in experiment [8] (at 0.000305 µM, OCI-C5x cells, without rucaparib), 109% (inactive); in experiment [8] (at 0.000305 µM, OCI-P5x cells, with rucaparib 20 µM, 100% = cells with rucaparib alone), 91.1% (active); in experiment [8] (at 0.000305 µM, OCI-P5x cells, without rucaparib), 95.8% (active); in experiment [8] (at 0.00122 µM, OCI-C5x cells, with rucaparib 10 µM, 100% = cells with rucaparib alone), 114% (inactive); in experiment [8] (at 0.00122 µM, OCI-C5x cells, without rucaparib), 112% (inactive). Further, the viability in experiment [8] (at 0.00122 µM, OCI-P5x cells, with rucaparib 20 µM, 100% = cells with rucaparib alone) is 104% (inactive); in experiment [8] (at 0.00122 µM, OCI-P5x cells, without rucaparib) it was 98.9% (active); in experiment [8] (at 0.00488 µM, OCI-C5x cells, with rucaparib 10 µM, 100% = cells with rucaparib alone) it was 110% (inactive); in experiment [8] (at 0.00488 µM, OCI-C5x cells, without rucaparib), 112% (inactive); in experiment [8] (at 0.00488 µM, OCI-P5x cells, with rucaparib 20 µM, 100% = cells with rucaparib alone), 103% (inactive); in experiment [8] (at 0.00488 µM, OCI-P5x cells, without rucaparib) it was 101% (inactive). For the same molecule, the viability in experiment [8] (at 0.0195 µM, OCI-C5x cells, with rucaparib 10 µM, 100% = cells with rucaparib alone) is 106% (inactive); in experiment [8] (at 0.0195 µM, OCI-C5x cells, without rucaparib) it was 109% (inactive); in experiment [8] (at 0.0195 µM, OCI-P5x cells, with rucaparib 20 µM, 100% = cells with rucaparib alone) it was 101% (inactive); in experiment [8] (at 0.0195 µM, OCI-P5x cells, without rucaparib), 107% (inactive); in experiment [8] (at 0.0781 µM, OCI-C5x cells, with rucaparib 10 µM, 100% = cells with rucaparib alone), 118% (inactive); in experiment [8] (at 0.0781 µM, OCI-C5x cells, without rucaparib) it was 114% (inactive). Besides, the viability in experiment [8] (at 0.0781 µM, OCI-P5x cells, with rucaparib 20 µM, 100% = cells with rucaparib alone) is 109% (inactive); in experiment [8] (at 0.0781 µM, OCI-P5x cells, without rucaparib), 108% (inactive); in experiment [8] (at 0.313 µM, OCI-C5x cells, with rucaparib 10 µM, 100% = cells with rucaparib alone), 108% (inactive); in experiment [8] (at 0.313 µM, OCI-C5x cells, without rucaparib), 116% (inactive); in experiment [8] (at 0.313 µM, OCI-P5x cells, with rucaparib 20 µM, 100% = cells with rucaparib alone) it was 107% (inactive); in experiment [8] (at 0.313 µM, OCI-P5x cells, without rucaparib) it was 104% (inactive). The viability is 106% (inactive) in experiment [8] (at 1.25 µM, OCI-C5x cells, with rucaparib 10 µM, 100% = cells with rucaparib alone); 120% (inactive) in experiment [8] (at 1.25 µM, OCI-C5x cells, without rucaparib); 90.5% (active) in experiment [8] (at 1.25 µM, OCI-P5x cells, with rucaparib 20 µM, 100% = cells with rucaparib alone); 108% (inactive) in experiment [8] (at 1.25 µM, OCI-P5x cells, without rucaparib); 111% (inactive) in experiment [8] (at 5 µM, OCI-C5x cells, with rucaparib 10 µM, 100% = cells with rucaparib alone); 121% (inactive) in experiment [8] (at 5 µM, OCI-C5x cells, without rucaparib). Besides, the viability is 92.1% (active) in experiment [8] (at 5 µM, OCI-P5x cells, with rucaparib 20 µM, 100% = cells with rucaparib alone) and 111% (inactive) in experiment [8] (at 5 µM, OCI-P5x cells, without rucaparib).

Consider `Cc1cc(Nc2ncc(Cl)c(Nc3ccccc3S(=O)(=O)C(C)C)n2)c(OC(C)C)cc1C1CCNCC1`, for which the AC50 was 2.95 µM (active) in experiment [1], 1.32 µM (active) in experiment [2], 0.934 µM (active) in experiment [3] and 1.66 µM (active) in experiment [4]. Also, the IC50 in experiment [5] is 3.32 µM (active). Also, the fold change in experiment [6] (setting [9]) was 0.935 (inactive); in experiment [6] (setting [10]), 0.748. For the same molecule, the figures for the cell count in experiment [6] (setting [11]) and in experiment [6] (setting [12]) were 3290 and 3520, respectively. The z-score in experiment [7] (setting [13]) was -0.455 (inactive); in experiment [7] (setting [14]) it was -0.428.
